From publication PMC13423814

Target: CHTOP (UniProt Q9Y3Y2)
Conditions: DSSO, in cells

Chain of CHTOP (Q9Y3Y2 whole entry): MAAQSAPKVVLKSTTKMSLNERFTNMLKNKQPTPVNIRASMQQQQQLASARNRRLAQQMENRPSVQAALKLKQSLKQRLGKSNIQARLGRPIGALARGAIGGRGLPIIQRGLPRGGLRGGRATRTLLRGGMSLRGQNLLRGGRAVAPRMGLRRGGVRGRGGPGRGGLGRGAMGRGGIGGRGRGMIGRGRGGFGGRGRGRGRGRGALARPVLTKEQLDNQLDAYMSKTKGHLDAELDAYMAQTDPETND
Chain of DDX39A, O00148 (O00148 whole entry): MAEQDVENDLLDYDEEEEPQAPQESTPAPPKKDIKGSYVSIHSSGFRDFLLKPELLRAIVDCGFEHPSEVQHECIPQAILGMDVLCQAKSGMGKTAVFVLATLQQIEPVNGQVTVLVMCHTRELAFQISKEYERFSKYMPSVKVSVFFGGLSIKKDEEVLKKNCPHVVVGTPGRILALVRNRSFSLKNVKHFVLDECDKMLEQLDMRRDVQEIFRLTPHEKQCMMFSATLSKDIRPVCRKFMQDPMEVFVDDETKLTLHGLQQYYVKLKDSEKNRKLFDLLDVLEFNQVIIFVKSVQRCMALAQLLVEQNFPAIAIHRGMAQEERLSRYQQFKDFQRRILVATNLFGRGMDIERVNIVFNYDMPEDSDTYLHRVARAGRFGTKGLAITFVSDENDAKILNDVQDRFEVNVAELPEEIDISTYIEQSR
Chain of EIF4A3, P38919 (P38919 whole entry): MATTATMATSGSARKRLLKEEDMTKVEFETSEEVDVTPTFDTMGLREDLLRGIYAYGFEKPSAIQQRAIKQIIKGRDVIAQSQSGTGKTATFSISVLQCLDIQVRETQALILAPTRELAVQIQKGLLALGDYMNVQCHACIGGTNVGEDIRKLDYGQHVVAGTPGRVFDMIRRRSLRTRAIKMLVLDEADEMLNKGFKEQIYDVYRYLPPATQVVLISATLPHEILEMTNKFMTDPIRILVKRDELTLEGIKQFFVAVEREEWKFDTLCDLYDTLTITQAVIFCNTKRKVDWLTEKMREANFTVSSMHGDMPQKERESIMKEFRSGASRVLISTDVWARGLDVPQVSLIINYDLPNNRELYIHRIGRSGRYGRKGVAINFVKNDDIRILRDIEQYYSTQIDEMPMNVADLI
Chain of DDX39B, Q13838 (Q13838 whole entry): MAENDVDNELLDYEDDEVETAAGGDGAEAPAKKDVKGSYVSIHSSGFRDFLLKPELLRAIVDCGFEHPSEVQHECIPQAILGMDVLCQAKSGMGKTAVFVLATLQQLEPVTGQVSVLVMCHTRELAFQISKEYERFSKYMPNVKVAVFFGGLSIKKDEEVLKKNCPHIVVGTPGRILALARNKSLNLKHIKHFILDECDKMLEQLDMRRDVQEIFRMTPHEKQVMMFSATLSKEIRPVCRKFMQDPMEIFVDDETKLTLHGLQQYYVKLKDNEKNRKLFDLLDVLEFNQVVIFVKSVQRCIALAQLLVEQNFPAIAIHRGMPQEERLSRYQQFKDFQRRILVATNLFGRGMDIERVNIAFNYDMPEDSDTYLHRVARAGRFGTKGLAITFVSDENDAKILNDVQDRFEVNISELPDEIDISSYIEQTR

Substance | cross-linked residues
EIF4A3, P38919 | K152 - K81
DDX39A, O00148 | K187 - S225
DDX39B, Q13838 | K188 - K226
